Drawing on PubChem BioAssay (NCATS), this text covers Potency, activation and outcome for 27 compounds.

SMILES strings stand for the structures. Several values for one entry are separate records, joined by “and”; a condition that tells them apart may be missing. Identical values can stand only once. Values without a mark were called inactive. Inconclusive results are not listed. Activity calls are given as the source filed them. Unless noted, calls follow the shape of the dose curve; as a rule, active = well fitted curve in the direction sought with a large enough effect; inconclusive = small, poorly fitted or top-dose-only effect, or another doubt; inactive = no such curve, though single readings can be large; an effect the other way counts as inactive or inconclusive.

Test [1] can be described thus: S16 Schwann cell PMP22 intronic element beta-lactamase assay (AID 624044; calls by dose curve;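 also: 0% = DMSO and -100% = potassium clavulanate positive control; nearly all actives have a fitted effect of over 15% in size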). The essentials:
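Rat S16 Schwann cells with beta-Lac driven by a PMP22 intronic element, compound-treated 24 h at 37 °C. LiveBLAzer FRET B/G read: 460 nm normalized to potassium clavulanate vs DMSO; 535 nm FRET as viability; concentration-effect curves classified.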

A short description of test [2]: S16 Schwann cell PMP22 intronic element firefly luciferase assay (AID 624032).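 Also: series mostly up to about 58 µM; plate controls were DMSO for no effect and PTC124 positive control mean for full effect; nearly all actives have a fitted effect of over 30% in size.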 The essentials: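 Luciferase reporter of PMP22 intronic-element expression in stably transfected S16 rat Schwann cells, read by ONE-Glo luminescence after 24 h compound exposure at 37 C. Activity scaled between DMSO (0%) and positive-control PTC124; concentration-effect curves quality-classified.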

A short description of test [3]: qHTS assay for small molecule agonists of the antioxidant response element (ARE) signaling pathway (AID 651741; active = well fitted activation curve with a large enough effect in the signal ratio; the % refers to the signal ratio; also: potency is read from the fitted curve at half-maximal effect; as to activation: % of control where 0% means no effect). The essentials: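 Quantitative HTS in HepG2 cells stably expressing an ARE-beta-lactamase reporter; 16 h compound exposure at 37 C, followed by 2 h room-temperature incubation with LiveBLAzer B/G FRET substrate and fluorescence measurement.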
Test [4] is described as follows: qHTS assay for small molecule activators of the p53 signaling pathway (AID 651743; active = well fitted activation curve with a large enough effect in the signal ratio, not every such curve was filed as active; the % refers to the signal ratio; also: potency is read from the fitted curve at half-maximal effect; as to activation: series mostly up to about 92 µM; % of control where 0% means no effect). The following applies: HCT-116 p53RE-bla, beta-lactamase FRET ratio, 16 h; activation: hits give high values. The essentials: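 Read-out is fluorescence intensity from the LiveBLAzer B/G FRET substrate, added for 2 hours at room temperature after HCT-116 p53RE-bla cells had been incubated with compounds for 16 hours at 37 C.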

The nature of test [5]: qHTS assay for small molecule activators of the nuclear factor-kappa B (NF-kB) signaling pathway (AID 651749; active = well fitted activation curve with a large enough effect in the signal ratio; the % refers to the signal ratio; also: series mostly up to about 77 µM; % of control where 0% means no effect). The settings on record: NF-kB-bla ME-180 cells, beta-lactamase FRET ratio, 16 h; hits give high values. In outline:
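Readout: beta-lactamase reporter driven by an NF-kB response element, detected fluorescently as loss of FRET. Cells were the ME-180 line, treated 16 hr at 37C with pin-transferred compound.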

Test [6] addresses Glutaminase kidney isoform, mitochondrial (Homo sapiens) (UniProt O94925). As to the kind of experiment: qHTS for Inhibitors of Glutaminase (GLS): LOPAC Validation (AID 624146). Also: nearly all actives have a fitted effect of over 60% in size. Also: potency is read from the fitted curve at half-maximal effect. In outline:
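Compounds were pin-transferred onto hKGA, after which L-glutamine (1 mM solution) and a detection mix of glutamate oxidase, HRP and Amplex Red were added. Initial and 30 min RT fluorescence reads were collected.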

Test [7] can be described thus: qHTS of Trypanosoma Brucei Inhibitors: LOPAC Validation (AID 624147). Also: 0% is about no effect. The essentials: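 Readout: single end-point luminescence (Kinase-Glo Plus, 10 min). Reaction conditions were TbPYK/substrate plus 130 uM ADP, 45 min at RT, pH 7.2 TEA buffer. No-enzyme wells served as controls, and data were normalized before concentration-response fitting.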
The target of test [8] is Glucagon-like peptide 1 receptor (Homo sapiens) (UniProt P43220). Put plainly: qHTS of GLP-1 Receptor Agonists: LOPAC Validation (AID 624148).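 Also: luminescence from a luciferase reporter switched on by cAMP; 0% is about no effect; higher luminescence signal means agonism.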 In outline:
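Agonism scored as increased luciferase luminescence driven by cAMP in HEK293 clones carrying GLP-1R. Cells settled 12 hours, received compound for 4-6 hr at 37 deg C, 5% CO2, and were read after 12 min detection reagent at RT.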

A short description of test [9]: qHTS of Nrf2 Activators: LOPAC Validation (AID 624149). Also: 0% is about no effect. In outline: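 AREc32_Fluc cells, 1000/well in OPTI-MEM with 5% FBS, grown overnight, then exposed to compounds for 24 hr at 37 deg C, 5% CO2. ARE-driven firefly luciferase read by Steady-Glo luminescence after 30 min at RT.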
Test [10] in a line: HTS Assay for Allosteric Antagonists of the Human D2 Dopamine Receptor: Hit Validation in HTRF (AID 624455).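 Also: stable D1 dopamine receptor cell line scored for blocking the D1 response; % is scaled to controls: 0 for no effect and ±100 for the full control effect.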 In outline: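 Hit validation in cells stably expressing the D1 dopamine receptor, run in HTRF format. Compounds were tested for their ability to inhibit the D1-mediated response.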

Chain of Glutaminase kidney isoform, mitochondrial (Homo sapiens) (O94925 whole entry, looked up, canonical isoform): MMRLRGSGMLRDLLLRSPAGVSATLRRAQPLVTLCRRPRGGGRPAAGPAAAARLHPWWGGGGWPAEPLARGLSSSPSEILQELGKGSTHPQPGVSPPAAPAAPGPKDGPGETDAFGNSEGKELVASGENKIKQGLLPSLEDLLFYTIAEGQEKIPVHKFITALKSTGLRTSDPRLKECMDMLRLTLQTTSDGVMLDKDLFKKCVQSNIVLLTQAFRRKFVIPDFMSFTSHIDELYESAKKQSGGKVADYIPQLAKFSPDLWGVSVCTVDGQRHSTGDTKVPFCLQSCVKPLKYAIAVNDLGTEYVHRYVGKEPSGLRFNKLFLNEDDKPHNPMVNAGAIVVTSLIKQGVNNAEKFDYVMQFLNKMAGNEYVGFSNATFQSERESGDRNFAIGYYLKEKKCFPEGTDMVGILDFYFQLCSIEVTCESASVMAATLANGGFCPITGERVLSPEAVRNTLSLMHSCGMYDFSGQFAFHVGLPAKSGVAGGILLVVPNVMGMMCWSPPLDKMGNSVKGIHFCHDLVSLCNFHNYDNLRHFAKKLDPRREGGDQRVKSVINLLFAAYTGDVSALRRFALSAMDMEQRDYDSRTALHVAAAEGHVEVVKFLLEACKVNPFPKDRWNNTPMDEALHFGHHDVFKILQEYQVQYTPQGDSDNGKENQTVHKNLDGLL
Chain of Glucagon-like peptide 1 receptor (Homo sapiens) (P43220 whole entry, looked up): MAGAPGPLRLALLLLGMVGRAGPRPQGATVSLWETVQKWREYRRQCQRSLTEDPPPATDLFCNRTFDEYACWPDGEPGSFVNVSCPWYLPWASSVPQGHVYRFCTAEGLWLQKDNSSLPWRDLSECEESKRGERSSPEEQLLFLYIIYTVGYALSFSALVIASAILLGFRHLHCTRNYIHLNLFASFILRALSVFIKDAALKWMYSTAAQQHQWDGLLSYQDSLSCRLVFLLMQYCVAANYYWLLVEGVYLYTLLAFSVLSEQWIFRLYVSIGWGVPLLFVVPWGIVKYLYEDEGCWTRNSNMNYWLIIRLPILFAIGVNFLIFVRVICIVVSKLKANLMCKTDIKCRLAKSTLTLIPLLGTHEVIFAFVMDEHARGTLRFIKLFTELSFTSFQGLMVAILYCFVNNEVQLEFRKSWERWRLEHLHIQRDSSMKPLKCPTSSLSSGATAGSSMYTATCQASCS

For the compound `O=C1CCCCC1CN1CCCCC1` (stereo not given), the Potency entry in test [1] is “inactive”.

For the compound `O=[N+]([O-])c1ccccc1`, the Potency result in test [2] and in test [3] was “inactive” in each case. In addition, the activation in [4] is 2.6% and -2.69%; in test [5] it was -0.285% and -0.296%.

In the case of `C[C@H](N)Cc1cccc(C(F)(F)F)c1`, the Potency result in test [6], in test [7], in test [9] and in [10] was “inactive” throughout. In test [8], the compound was called inactive.

With `C=CCN(C1=NCCN1)c1c(Cl)cccc1Cl`, the Potency result in [2], in [6], in test [7], in [9] and in test [10] was “inactive” throughout. Besides, in test [8], the result was inactive.

Consider `CO[C@H]1CC=C2CCN3CCC4=C(CC(=O)OC4)[C@]23C1`, for which the Potency entry in test [6], in [7], in [9] and in test [10] was “inactive” each time. In [8], the result was inactive.

Consider `Clc1cc(I)cc(Cl)c1NC1=NCCN1`, for which the Potency result in test [6], in test [7] and in test [9] was “inactive” each time. The compound was called inactive in [8].

Regarding `CCOP(=O)(OCC)O/C(=C/Cl)c1ccc(Cl)cc1Cl`, the Potency result in test [2] was “inactive”. The Potency in test [3] is 30.6 µM (active). Besides, the activation in [4] was -2.13% and -0.49%; in test [5] it was -2.44% and -1.58%.

With `O=[N+]([O-])c1ccc(F)c([N+](=O)[O-])c1`, in test [2], the Potency result was “inactive”. The Potency in test [3] was 42.2 µM (active). Also, the activation in test [5] is -0.0445%.

In the case of `CCOC(=O)c1ccccc1C(=O)OCC`, the Potency entry in test [2] and in [3] was “inactive” in each case. Also, the activation in [4] was 4.4% and -0.806% and -0.919%; in test [5], 1.25% and 1.36% and -0.459%.

For `COc1ccc2c(c1O)-c1cccc3c1[C@@H](C2)N(C)CC3`, the Potency in [6] was 3.55 µM (active). For the same compound, the Potency entry in [7], in test [9] and in [10] was “inactive” each time. For the same compound, the compound was classed as inactive in test [8].

For the compound `[O]=[Cr](=[O])([OH])[O][Cr](=[O])(=[O])[OH]`, the Potency result in test [1] was “inactive”. Moreover, the Potency in [3] is 7.5 µM (active); in test [4], 22.4 µM (active) and 15.8 µM (active) and 7.94 µM (active). Moreover, the activation in test [5] was 1.49% and -0.838% and 3.86%.

In the case of `COc1ccc2c(c1)[C@@]13CCCC[C@H]1[C@@H](C2)NCC3`, the Potency entry in test [6], in test [7], in test [9] and in test [10] was “inactive” in each case. The compound was called inactive in [8].

In the case of `O=[N+]([O-])c1cc(O)c(O)c([N+](=O)[O-])c1`, in test [6], the Potency is 12.6 µM (active). The Potency result in test [7], in test [9] and in [10] was “inactive” each time. Also, in test [8], the call was inactive.

As for `CCCN(CCC)CCc1c[nH]c2ccc(C(N)=O)cc12`, the Potency entry in test [6], in test [7], in test [9] and in test [10] was “inactive” in each case. In addition, in test [8], the outcome was inactive.

In the case of `c1ccc2c(c1)[I+]c1ccccc1-2`, the Potency entry in test [6], in test [7], in test [9] and in test [10] was “inactive” throughout. For the same compound, the outcome in [8] was inactive.

Regarding `C=CCN1CC[C@]23c4c5ccc(O)c4O[C@H]2/C(=N/NC(=O)c2ccccc2)CC[C@@]3(O)[C@H]1C5`, the Potency in test [6] was 14.1 µM (active). Also, the Potency result in [7], in [9] and in test [10] was “inactive” throughout. Also, the compound was classed as inactive in test [8].

Regarding `CC(C)(C)c1o[nH]c(=O)c1CC(N)C(=O)O` (stereo not given), the Potency entry in test [6], in test [7], in test [9] and in test [10] was “inactive” each time. Moreover, in test [8], the call was inactive.

Turning to `NC(=O)c1ccc(OCC(O)CN2CC=C(c3ccc(F)cc3)CC2)cc1` (stereo not given), the Potency result in [6], in test [7], in [9] and in test [10] was “inactive” in each case. Also, the result in test [8] was inactive.

Consider `C[C@@H]1O[C@H](C[N+](C)(C)C)CS1`, for which the Potency result in [6], in test [7], in test [9] and in test [10] was “inactive” in each case. Besides, in test [8], the compound was classed as inactive.

Consider `COc1ccc2c(c1)C13CCCCC1C(C2)N(C)CC3` (stereo not given), for which the Potency entry in test [6], in test [7], in test [9] and in [10] was “inactive” throughout. In addition, the compound was classed as inactive in [8].

For `CN1CCC(c2c[nH]c3ccc(O)cc23)CC1`, the Potency in [6] was 1.26 µM (active). Moreover, the Potency result in test [7], in test [9] and in test [10] was “inactive” each time. The compound was classed as inactive in test [8].

`CCCC[N+]1(C)C2CC(OC(=O)[C@H](CO)c3ccccc3)CC1C1OC12` (stereo not given in full): the Potency result in test [6], in [7], in [9] and in test [10] was “inactive” throughout. For the same compound, the compound was called inactive in test [8].

In the case of `OC1CCCCC1N1CCC(c2ccccc2)CC1` (stereo not given), the Potency entry in [6], in test [7], in [9] and in test [10] was “inactive” each time. In [8], the outcome was inactive.

Regarding `CC(N)c1cccc(Cl)c1Cl` (stereo not given), the Potency entry in test [6], in test [7], in [9] and in [10] was “inactive” throughout. Also, the compound was called inactive in test [8].

In the case of `CCS(=O)(=O)Nc1cccc(C(=C2CCCCC2)c2cnc[nH]2)c1`, the Potency entry in test [6], in test [7], in test [9] and in [10] was “inactive” in each case. Besides, the call in [8] was inactive.

`N[C@@H](CCl)C(=O)O`: the Potency entry in test [6], in test [7], in [9] and in [10] was “inactive” in each case. In addition, the compound was called inactive in test [8].

On to `CCCn1c(=O)c2[nH]c(C3CCCC3)nc2n(CCCOC(=O)c2ccc(S(=O)(=O)F)cc2)c1=O`, for which the Potency entry in test [6], in test [7], in test [9] and in test [10] was “inactive” each time. The result in [8] was inactive.
